Records with an inconclusive call do not appear. Activity calls are given as the source filed them. Unless noted, the call rests on the fitted dose curve.
Legend:
[1] = target: Peroxisome proliferator-activated receptor delta (Homo sapiens) (UniProt Q03181); experiment: qHTS assay to identify small molecule agonists of the peroxisome proliferator-activated receptor delta (PPARd) signaling pathway (AID 743212)
Procedure, shortened: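 Cells expressing a UAS-driven beta-lactamase reporter (PPARd-bla HEK293H) were given test compounds after a 5 h settle and kept at 37 C. Reporter activity was then measured as FRET fluorescence using LiveBLAzer B/G substrate.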

[2] = qHTS assay to identify small molecule antagonists of the farnesoid-X-receptor (FXR) signaling pathway - cell viability counter screen (AID 743221; active means well fitted cell-killing curve with a large enough effect in the repeat runs, not every such curve was filed as active; further: nearly all actives have a fitted effect of over 50% in size)
Procedure, shortened: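 Quantitative HTS of the Tox21 10K library run in parallel with the beta-lactamase reporter read. HEK 293T cells carrying a UAS-driven bla reporter got compound and 50 uM CDCA (final) for 16 h; ATP-based luminescence followed.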

[3] = target: Vitamin D3 receptor (Homo sapiens) (UniProt P11473); experiment: qHTS assay to identify small molecule agonists of the vitamin D receptor (VDR) signaling pathway (AID 743222)
Procedure, shortened: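 Agonist mode, beta-lactamase reporter: fluorescence from LiveBLAzer B/G FRET substrate (2 h, room temperature) read after 16 h compound treatment at 37 C of VDR-bla cells, which were pre-incubated 4 h after seeding.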

[4] = target: Bile acid receptor (Homo sapiens) (UniProt Q96RI1); experiment: qHTS assay to identify small molecule agonists of the farnesoid-X-receptor (FXR) signaling pathway (AID 743220; active means well fitted activation curve with a large enough effect in the signal ratio in the repeat runs, not every such curve was filed as active; the % refers to the signal ratio)
Procedure, shortened: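 FXR-UAS-bla HEK 293T cells carrying a UAS-driven beta-lactamase reporter were plated for 5 h at 37C/5% CO2, then exposed to DMSO-dissolved Tox21 10K compounds for 16 h at 37C. A LiveBLAzer B/G FRET substrate was loaded for 2 h at room temperature before fluorescence reading.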

[5] = qHTS assay to identify small molecule antagonists of the peroxisome proliferator-activated receptor delta (PPARd) signaling pathway - cell viability counter screen (AID 743213; active means well fitted curve in the direction sought with a large enough effect in the repeat runs; an effect the other way counts as inactive or inconclusive; further: nearly all actives have a fitted effect of over 50% in size)
Procedure, shortened: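 Viability counter-screen, qHTS format: PPARd-bla HEK293H, L165041 300 nM final, 17 h compound exposure at 37 C, CellTiter-Glo luminescence after 30 min RT.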

[6] = target: Bile acid receptor (Homo sapiens) (UniProt Q96RI1); experiment: qHTS assay to identify small molecule antagonists of the farnesoid-X-receptor (FXR) signaling pathway (AID 743217; active means well fitted inhibition curve with a large enough effect in the signal ratio in the repeat runs, not every such curve was filed as active; the % refers to the signal ratio)
Procedure, shortened: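 Antagonist mode: chenodeoxycholic acid at 50 uM final stimulates a UAS-driven beta-lactamase reporter in HEK 293T FXR-bla cells during 16 h, 37C compound exposure. Read-out is FRET substrate fluorescence after 2 h at room temperature.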

[7] = qHTS assay to identify small molecule agonists of the farnesoid-X-receptor (FXR) signaling pathway - cell viability counter screen (AID 743218; active means well fitted curve in the direction sought with a large enough effect in the repeat runs; an effect the other way counts as inactive or inconclusive; further: nearly all actives have a fitted effect of over 45% in size)
Procedure, shortened: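 Viability counter screen in the same wells: CellTiter-Glo luminescence, 30 min room-temperature incubation, measured after the beta-lactamase read. Cells were GeneBLAzer FXR-UAS-bla HEK 293T, compound-treated 16 h at 37C.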

[8] = target: Vitamin D3 receptor (Homo sapiens) (UniProt P11473); experiment: qHTS assay to identify small molecule antagonists of the vitamin D receptor (VDR) signaling pathway (AID 743223; active means well fitted inhibition curve with a large enough effect in the signal ratio in the repeat runs, not every such curve was filed as active; the % refers to the signal ratio)
Procedure, shortened: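 Fluorescence from LiveBLAzer B/G FRET substrate, read after 2 h at room temperature, reflects beta-lactamase reporter activity in VDR-bla cells treated 16 h at 37C with compounds and agonist 1alpha,25-dihydroxyvitamin D3 (3 nM final).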

Measured: Potency

Chain of Bile acid receptor (Homo sapiens) (Q96RI1 whole entry, looked up): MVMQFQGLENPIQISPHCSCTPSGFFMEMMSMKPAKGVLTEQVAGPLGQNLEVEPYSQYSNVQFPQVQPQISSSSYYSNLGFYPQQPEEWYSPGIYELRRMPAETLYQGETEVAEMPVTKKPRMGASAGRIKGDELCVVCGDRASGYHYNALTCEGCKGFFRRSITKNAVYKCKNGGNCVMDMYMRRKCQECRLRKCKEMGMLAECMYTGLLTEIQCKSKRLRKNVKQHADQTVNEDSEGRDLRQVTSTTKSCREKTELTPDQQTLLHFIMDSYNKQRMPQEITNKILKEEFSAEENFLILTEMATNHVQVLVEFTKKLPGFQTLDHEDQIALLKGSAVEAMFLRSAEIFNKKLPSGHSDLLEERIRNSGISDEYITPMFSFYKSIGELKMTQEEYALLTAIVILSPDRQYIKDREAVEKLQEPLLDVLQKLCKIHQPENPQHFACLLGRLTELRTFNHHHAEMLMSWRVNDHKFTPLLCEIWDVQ
Chain of Peroxisome proliferator-activated receptor delta (Homo sapiens) (Q03181 whole entry, looked up): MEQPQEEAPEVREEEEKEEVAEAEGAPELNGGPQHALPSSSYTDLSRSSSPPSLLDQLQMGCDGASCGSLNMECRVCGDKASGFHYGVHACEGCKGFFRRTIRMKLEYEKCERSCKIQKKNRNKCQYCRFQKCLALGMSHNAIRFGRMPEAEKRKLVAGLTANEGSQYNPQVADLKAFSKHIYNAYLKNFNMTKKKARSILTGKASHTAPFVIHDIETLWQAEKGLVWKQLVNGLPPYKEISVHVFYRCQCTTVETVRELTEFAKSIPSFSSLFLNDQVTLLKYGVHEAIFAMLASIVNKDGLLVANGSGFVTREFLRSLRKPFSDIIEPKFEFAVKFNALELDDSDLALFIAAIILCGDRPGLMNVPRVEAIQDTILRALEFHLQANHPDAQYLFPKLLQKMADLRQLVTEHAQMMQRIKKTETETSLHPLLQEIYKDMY
Chain of Vitamin D3 receptor (Homo sapiens) (P11473 whole entry, looked up): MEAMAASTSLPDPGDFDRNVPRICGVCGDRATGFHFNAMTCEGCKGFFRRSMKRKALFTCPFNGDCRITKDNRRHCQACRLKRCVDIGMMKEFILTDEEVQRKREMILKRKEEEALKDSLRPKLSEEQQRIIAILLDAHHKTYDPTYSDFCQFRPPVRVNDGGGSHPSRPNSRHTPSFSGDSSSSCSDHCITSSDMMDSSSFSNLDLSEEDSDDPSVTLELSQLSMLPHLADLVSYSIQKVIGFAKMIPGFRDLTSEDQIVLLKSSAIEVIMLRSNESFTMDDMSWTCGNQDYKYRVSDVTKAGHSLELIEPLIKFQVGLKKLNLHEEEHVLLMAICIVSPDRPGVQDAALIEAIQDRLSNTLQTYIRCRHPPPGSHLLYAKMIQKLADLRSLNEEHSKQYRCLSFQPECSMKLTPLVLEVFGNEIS

CC(C)N1C(=O)N(c2ccccc2)CSC1=NC(C)(C)C
inactive: [1] | [2] | [3]

Oc1ccc(C(=C(Cl)Cl)c2ccc(O)cc2)cc1
inactive: [4] | [2]

COc1cc(C=O)cc2c1[C@H](COC(N)=O)[C@]1(OC(C)=O)ON2C[C@H]2[C@@H]1N2C(C)=O
inactive: [1] | [5] | [3]

COc1cccc(C(=O)CCN[C@@H](C)[C@H](O)c2ccccc2)c1
inactive: [1] | [6] | [7] | [4] | [2] | [3]

c1ccc(OCC2CO2)cc1 (stereo unspecified)
inactive: [7] | [2] | [8]

CC(C)(C)c1ccc(CSc2cnn(C(C)(C)C)c(=O)c2Cl)cc1
inactive: [2] | [3]

CCCCOCN(C(=O)CCl)c1c(CC)cccc1CC
inactive: [6] | [7]

From PubChem BioAssay (Tox21)
